{
  "source": "PubChem BioAssay AID504332",
  "about": "(National Center for Advancing Translational Sciences (NCATS), 2011)",
  "note": "Among all 350,000 compounds or so, about 31,000 (8.9%) were called active. Not shown: some 15% with an inconclusive outcome. Calls come from the whole dose curve; as a rule, active = well fitted inhibition curve with a large enough effect; inconclusive = small, poorly fitted or top-dose-only effect; inactive = no such curve, though single readings can be large or run the other way. For the sample, actives were picked, then their nearest neighbours and some compounds at random. % is set by controls: 0 for no effect and ±100 for the full control effect; potency is the fitted concentration of half-maximal effect.",
  "data": [
    {"target": "Histone-lysine N-methyltransferase EHMT2 (Homo sapiens) (UniProt Q96KQ7)", "sequence (Q96KQ7 913-1193 limits assumed)": "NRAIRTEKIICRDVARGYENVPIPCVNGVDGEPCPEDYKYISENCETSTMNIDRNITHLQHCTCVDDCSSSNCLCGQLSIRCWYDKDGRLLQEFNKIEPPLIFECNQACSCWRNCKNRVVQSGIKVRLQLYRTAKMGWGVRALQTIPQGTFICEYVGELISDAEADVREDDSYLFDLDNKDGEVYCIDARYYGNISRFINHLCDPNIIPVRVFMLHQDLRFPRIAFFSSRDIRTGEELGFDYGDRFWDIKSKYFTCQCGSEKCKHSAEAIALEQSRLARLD", "assay": "qHTS Assay for Inhibitors of Histone Lysine Methyltransferase G9a; note: nearly all actives have a fitted effect of over 75% in size", "conditions": "G9a H3K9 monomethylation, AlphaScreen, 2 h; series mostly up to 59 µM; activity, negative = inhibition: at the top concentration", "method_in_brief": "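AlphaScreen read-out: biotin-H3K9 peptide (500 nM) methylation by 20 nM enzyme with 20 uM SAM, 2 h at room temperature after 15 min compound preincubation; anti-monomethyl H3K9 antibody plus donor/acceptor beads, 10 min dark.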", "values": [
      {"smiles": "Cc1nn(Cc2ccccc2)c(C)c1C(=O)NCCN1C(=O)S/C(=C\\c2ccc(F)cc2)C1=O", "activity, negative = inhibition": "7.37% (inactive)"},
      {"smiles": "COc1ccc(Cl)cc1NC(=O)CNc1ccccc1F", "Potency": "79.4 µM (active)"},
      {"smiles": "COc1cccc(-c2nnc3n(CCc4ccccc4)c(=O)c4ccccc4n23)c1O", "activity, negative = inhibition": "-23.1% (inactive)"},
      {"smiles": "CC1=CC(C)(C)Nc2ccc(OC(=O)CN3C(=O)C4CCCCC4C3=O)cc21", "note": "(stereo unspecified)", "activity, negative = inhibition": "2.3% (inactive)"},
      {"smiles": "O=C(CCc1ccccc1)Nc1nn[nH]n1", "activity, negative = inhibition": "-24.3% (inactive)"},
      {"smiles": "COc1ccc(OC)c(CN2CCN(C(=O)CNC(=O)c3cc(C)cc(C)c3)CC2)c1", "activity, negative = inhibition": "31.1% (inactive)"},
      {"smiles": "CCCCc1ccc(NC(=S)N2CCCC(CO)C2)cc1", "note": "(stereo unspecified)", "activity, negative = inhibition": "22.7% (inactive)"},
      {"smiles": "O=C(COC(=O)CCc1nc2ccccc2c(=O)[nH]1)Nc1ccc(N2CCOCC2)cc1", "Potency": "50.1 µM (active)"},
      {"smiles": "O=C(NC1CC(=O)N(c2ccc(F)cc2)C1)C1CCCCC1", "note": "(stereo unspecified)", "activity, negative = inhibition": "1.91% (inactive)"},
      {"smiles": "O=C(CNS(=O)(=O)c1ccc2ccccc2c1)Nc1ccc(F)c(F)c1F", "activity, negative = inhibition": "2.41% [at 12.7 µM] (inactive)"},
      {"smiles": "CCN(C(=O)CSc1nnc(-c2ccc(OC(F)F)cc2)n1N)C1CCS(=O)(=O)C1", "note": "(stereo unspecified)", "activity, negative = inhibition": "-29.8% (inactive)"},
      {"smiles": "Cc1ccc(S(=O)(=O)N2CCc3cc(C(=O)Nc4ccc(Cl)cc4C)ccc32)cc1", "activity, negative = inhibition": "3.64% (inactive)"},
      {"smiles": "CC1CN(C(=O)N2CCC(C(=O)NCc3ccco3)CC2)c2cc(Cl)ccc2O1", "note": "(stereo unspecified)", "activity, negative = inhibition": "-27.9% (inactive)"},
      {"smiles": "COc1cc(OC)c(NC(=O)Cc2ccc(-n3c(C)nc4cccnc43)cc2)cc1Cl", "activity, negative = inhibition": "-25.8% (inactive)"},
      {"smiles": "COc1ccc(CNc2nc(-c3ccccc3)nn2C(=O)c2ccccc2OC)cc1", "activity, negative = inhibition": "17% (inactive)"},
      {"smiles": "C=CCNc1nnc(SCC(=O)N2CCCCC2)c2ccccc12", "Potency": "50.1 µM (active)"},
      {"smiles": "CC1(C)NC(=O)N(CCOc2cccc(Oc3ccccc3)c2)C1=O", "activity, negative = inhibition": "2.99% (inactive)"},
      {"smiles": "Cc1ccc(NC(=O)CSc2nnc3[nH]c(=O)cc(C)n23)cc1Cl", "activity, negative = inhibition": "-15.6% (inactive)"},
      {"smiles": "COc1cccc(C(=O)NCC(=O)OCc2cc(=O)n3ccsc3n2)c1", "activity, negative = inhibition": "4.14% (inactive)"},
      {"smiles": "CC(=O)OC(COc1ccc(F)cc1)Cn1cnc2ccccc21", "note": "(stereo unspecified)", "activity, negative = inhibition": "5.88% [at 102 µM] (inactive)"},
      {"smiles": "CC(Sc1ncnc2c1cnn2-c1ccccc1)C(=O)Nc1ccc(N2CCOCC2)cc1", "note": "(stereo unspecified)", "activity, negative = inhibition": "9% [at 0.501 µM] (inactive)"},
      {"smiles": "COc1ccc(S(=O)(=O)N2CCCCC2)cc1NC(=O)COc1ccccc1", "activity, negative = inhibition": "-9.48% [at 2.33 µM] (inactive)"},
      {"smiles": "CCNC(=O)N1CCN(S(=O)(=O)c2ccc3c(c2)OCCCO3)CC1", "activity, negative = inhibition": "-26.7% [at 2.33 µM] (inactive)"},
      {"smiles": "COc1cccc(NC(=O)CCNS(=O)(=O)c2ccc3c(c2)oc(=O)n3C)c1", "activity, negative = inhibition": "1.31% [at 0.0925 µM] (inactive)"},
      {"smiles": "Cn1cnc([N+](=O)[O-])c1Sc1ccccc1", "activity, negative = inhibition": "14.3% (inactive)"},
      {"smiles": "Cc1[nH]c2ccc(S(N)(=O)=O)cc2c1C", "activity, negative = inhibition": "-7.63% (inactive)"}
    ]}
  ]
}
